Measured values as given in ChEMBL document CHEMBL1961873, “Compounds: GSK PKIS; Assays: Nanosyn kinase panel” (2012).

Legend:
[1] = target: Serine/threonine-protein kinase 26 (Homo sapiens) (UniProt Q9P289); settings: at 1 µM;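 also: mean inhibition of MST4 kinase activity, reported from the GSK PKIS inhibitor-set screening panel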
[2] = target: Serine/threonine-protein kinase PAK 1 (Homo sapiens) (UniProt Q13153); settings: at 0.1 µM
[3] = target: Serine/threonine-protein kinase PAK 1 (Homo sapiens) (UniProt Q13153); settings: at 1 µM
[4] = target: Serine/threonine-protein kinase PAK 2 (Homo sapiens) (UniProt Q13177); settings: at 0.1 µM
Sequence of Serine/threonine-protein kinase PAK 2 (Homo sapiens) (Q13177 whole entry): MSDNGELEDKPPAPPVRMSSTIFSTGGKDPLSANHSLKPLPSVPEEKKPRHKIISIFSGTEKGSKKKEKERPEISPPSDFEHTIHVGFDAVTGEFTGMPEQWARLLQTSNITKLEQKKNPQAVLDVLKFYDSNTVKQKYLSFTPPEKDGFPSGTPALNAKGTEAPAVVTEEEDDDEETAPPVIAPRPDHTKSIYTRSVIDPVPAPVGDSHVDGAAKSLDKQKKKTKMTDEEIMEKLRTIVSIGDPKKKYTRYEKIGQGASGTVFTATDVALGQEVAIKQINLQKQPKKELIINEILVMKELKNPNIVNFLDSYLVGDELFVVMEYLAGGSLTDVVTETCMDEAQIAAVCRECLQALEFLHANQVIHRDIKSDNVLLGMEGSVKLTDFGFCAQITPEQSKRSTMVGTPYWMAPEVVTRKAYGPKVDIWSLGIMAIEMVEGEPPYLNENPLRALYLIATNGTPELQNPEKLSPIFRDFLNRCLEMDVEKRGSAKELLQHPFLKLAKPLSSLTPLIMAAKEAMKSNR

[5] = target: Serine/threonine-protein kinase PAK 2 (Homo sapiens) (UniProt Q13177); settings: at 1 µM
[6] = target: Serine/threonine-protein kinase PAK 3 (Homo sapiens) (UniProt O75914); settings: at 0.1 µM
Sequence of Serine/threonine-protein kinase PAK 3 (Homo sapiens) (O75914 whole entry, looked up): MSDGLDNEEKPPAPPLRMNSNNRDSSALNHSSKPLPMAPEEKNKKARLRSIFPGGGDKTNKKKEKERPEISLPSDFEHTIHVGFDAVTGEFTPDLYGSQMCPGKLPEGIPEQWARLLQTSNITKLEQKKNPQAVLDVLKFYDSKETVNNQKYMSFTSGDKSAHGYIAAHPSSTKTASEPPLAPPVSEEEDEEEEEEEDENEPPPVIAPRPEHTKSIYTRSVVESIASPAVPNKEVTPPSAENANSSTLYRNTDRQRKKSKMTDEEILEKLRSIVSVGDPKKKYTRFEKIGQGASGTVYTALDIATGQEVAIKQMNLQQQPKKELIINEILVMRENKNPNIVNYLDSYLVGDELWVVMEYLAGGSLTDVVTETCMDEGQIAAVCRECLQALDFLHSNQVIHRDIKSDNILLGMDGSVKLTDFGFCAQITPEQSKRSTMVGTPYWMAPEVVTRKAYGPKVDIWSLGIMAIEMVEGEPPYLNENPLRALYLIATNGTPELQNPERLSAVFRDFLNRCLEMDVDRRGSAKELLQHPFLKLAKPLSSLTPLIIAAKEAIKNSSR

[7] = target: Serine/threonine-protein kinase PAK 3 (Homo sapiens) (UniProt O75914); settings: at 1 µM
[8] = target: Serine/threonine-protein kinase PAK 5 (Homo sapiens) (UniProt Q9P286); settings: at 0.1 µM
Sequence of Serine/threonine-protein kinase PAK 5 (Homo sapiens) (Q9P286 whole entry, looked up): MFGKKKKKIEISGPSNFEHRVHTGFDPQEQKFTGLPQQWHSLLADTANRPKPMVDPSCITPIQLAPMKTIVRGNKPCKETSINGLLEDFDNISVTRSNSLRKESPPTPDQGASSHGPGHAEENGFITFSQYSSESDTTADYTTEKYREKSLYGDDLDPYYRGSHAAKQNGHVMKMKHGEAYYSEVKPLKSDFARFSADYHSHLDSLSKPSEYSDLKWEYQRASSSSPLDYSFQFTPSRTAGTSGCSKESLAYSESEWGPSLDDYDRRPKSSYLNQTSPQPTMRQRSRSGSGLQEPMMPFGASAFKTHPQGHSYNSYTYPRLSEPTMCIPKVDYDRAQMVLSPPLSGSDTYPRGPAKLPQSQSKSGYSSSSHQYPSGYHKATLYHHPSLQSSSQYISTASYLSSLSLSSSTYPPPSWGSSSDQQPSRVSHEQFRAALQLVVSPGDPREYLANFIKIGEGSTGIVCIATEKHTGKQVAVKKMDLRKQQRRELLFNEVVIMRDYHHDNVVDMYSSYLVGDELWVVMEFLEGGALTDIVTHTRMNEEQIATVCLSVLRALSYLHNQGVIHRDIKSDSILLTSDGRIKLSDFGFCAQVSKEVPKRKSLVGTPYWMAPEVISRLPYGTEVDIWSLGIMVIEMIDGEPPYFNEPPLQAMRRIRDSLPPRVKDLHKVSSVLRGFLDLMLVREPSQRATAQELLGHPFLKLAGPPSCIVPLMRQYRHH

[9] = target: Serine/threonine-protein kinase PAK 5 (Homo sapiens) (UniProt Q9P286); settings: at 1 µM
[10] = target: Serine/threonine-protein kinase PAK 6 (Homo sapiens) (UniProt Q9NQU5); settings: at 1 µM
Sequence of Serine/threonine-protein kinase PAK 6 (Homo sapiens) (Q9NQU5 whole entry, looked up): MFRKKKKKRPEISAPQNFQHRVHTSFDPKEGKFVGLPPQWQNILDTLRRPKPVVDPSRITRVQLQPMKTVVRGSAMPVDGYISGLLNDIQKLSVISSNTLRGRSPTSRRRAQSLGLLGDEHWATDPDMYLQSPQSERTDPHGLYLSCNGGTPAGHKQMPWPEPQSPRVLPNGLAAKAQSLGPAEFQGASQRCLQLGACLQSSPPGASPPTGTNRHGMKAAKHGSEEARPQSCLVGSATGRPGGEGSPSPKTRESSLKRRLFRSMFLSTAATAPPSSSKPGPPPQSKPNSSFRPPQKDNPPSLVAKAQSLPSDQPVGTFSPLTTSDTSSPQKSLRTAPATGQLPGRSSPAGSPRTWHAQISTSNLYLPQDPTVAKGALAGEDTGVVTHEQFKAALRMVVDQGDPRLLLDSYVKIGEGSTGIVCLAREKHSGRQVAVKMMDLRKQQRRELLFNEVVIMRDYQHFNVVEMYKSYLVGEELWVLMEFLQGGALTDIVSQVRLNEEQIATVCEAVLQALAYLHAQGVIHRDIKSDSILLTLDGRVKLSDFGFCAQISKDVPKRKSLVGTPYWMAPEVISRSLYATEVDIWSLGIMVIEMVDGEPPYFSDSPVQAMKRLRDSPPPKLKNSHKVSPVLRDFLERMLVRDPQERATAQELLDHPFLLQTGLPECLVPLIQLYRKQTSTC

[11] = system: Tyrosine-protein kinase ABL1 (Homo sapiens), P00519 [E255K]; settings: at 0.1 µM
[12] = system: Tyrosine-protein kinase ABL1 (Homo sapiens), P00519 [E255K]; settings: at 1 µM
[13] = system: Tyrosine-protein kinase ABL1 (Homo sapiens), P00519 [H396P]; settings: at 0.1 µM
[14] = system: Tyrosine-protein kinase ABL1 (Homo sapiens), P00519 [H396P]; settings: at 1 µM
[15] = system: Tyrosine-protein kinase ABL1 (Homo sapiens), P00519 [M351T]; settings: at 0.1 µM
[16] = system: Tyrosine-protein kinase ABL1 (Homo sapiens), P00519 [M351T]; settings: at 1 µM
[17] = system: Tyrosine-protein kinase ABL1 (Homo sapiens), P00519 [Q252H]; settings: at 0.1 µM
[18] = system: Tyrosine-protein kinase ABL1 (Homo sapiens), P00519 [Q252H]; settings: at 1 µM
[19] = system: Tyrosine-protein kinase ABL1 (Homo sapiens), P00519 [T315I]; settings: at 0.1 µM
[20] = target: Serine/threonine-protein kinase PAK 6 (Homo sapiens) (UniProt Q9NQU5); settings: at 0.1 µM

Sequence of Serine/threonine-protein kinase PAK 1 (Homo sapiens) (Q13153 whole entry): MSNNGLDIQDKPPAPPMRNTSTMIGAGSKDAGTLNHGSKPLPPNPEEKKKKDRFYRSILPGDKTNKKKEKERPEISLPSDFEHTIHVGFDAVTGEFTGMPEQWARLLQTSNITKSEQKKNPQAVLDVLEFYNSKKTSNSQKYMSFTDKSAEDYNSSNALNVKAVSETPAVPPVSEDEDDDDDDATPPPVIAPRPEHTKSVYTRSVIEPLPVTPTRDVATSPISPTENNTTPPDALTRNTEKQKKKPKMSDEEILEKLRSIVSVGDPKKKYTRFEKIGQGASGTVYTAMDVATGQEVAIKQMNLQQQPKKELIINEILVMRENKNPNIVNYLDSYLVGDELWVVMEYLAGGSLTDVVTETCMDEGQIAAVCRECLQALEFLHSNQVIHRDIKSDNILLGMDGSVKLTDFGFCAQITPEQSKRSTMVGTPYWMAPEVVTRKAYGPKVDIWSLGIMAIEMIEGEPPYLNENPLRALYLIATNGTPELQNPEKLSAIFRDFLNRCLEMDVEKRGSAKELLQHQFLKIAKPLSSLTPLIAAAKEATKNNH
Sequence of Serine/threonine-protein kinase 26 (Homo sapiens) (Q9P289 2-416 limits assumed): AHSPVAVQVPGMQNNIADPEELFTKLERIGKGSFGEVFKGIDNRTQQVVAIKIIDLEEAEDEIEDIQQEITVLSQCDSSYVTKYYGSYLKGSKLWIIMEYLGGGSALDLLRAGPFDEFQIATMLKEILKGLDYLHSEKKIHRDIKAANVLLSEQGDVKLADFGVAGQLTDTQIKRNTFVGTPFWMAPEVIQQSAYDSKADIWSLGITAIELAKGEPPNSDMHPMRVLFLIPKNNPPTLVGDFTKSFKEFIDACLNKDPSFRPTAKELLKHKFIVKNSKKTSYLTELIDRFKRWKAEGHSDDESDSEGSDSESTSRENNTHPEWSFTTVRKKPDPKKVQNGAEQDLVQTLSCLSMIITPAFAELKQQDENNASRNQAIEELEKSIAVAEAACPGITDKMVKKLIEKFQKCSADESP

SMILES	inhibition [1]	inhibition [2]	inhibition [3]	inhibition [4]	inhibition [5]	inhibition [6]	inhibition [7]	inhibition [8]	inhibition [9]	inhibition [10]	inhibition [11]	inhibition [12]	inhibition [13]	inhibition [14]	inhibition [15]	inhibition [16]	inhibition [17]	inhibition [18]	inhibition [19]	inhibition [20]
CNC(=O)c1cncc(/C=C/c2c(Cl)cccc2Cl)c1	-0.15%	4.17%	11%	1.59%	0.88%	4.45%	5.48%	5.92%	6.55%	-7.96%	3.46%	33.3%	9.69%	47.2%	6.02%	42.2%	8.15%	41.9%	-0.11%	–
CC1=C(C(=O)Nc2ccc3[nH]ncc3c2)C(c2ccc(F)cc2)NC(=O)N1 (stereo not given)	-0.49%	4.25%	9.83%	-0.87%	-0.03%	2.64%	1.55%	-0.45%	5.58%	-1.9%	-0.56%	4.16%	1.62%	1.78%	1.52%	3.88%	2.07%	3.37%	0.1%	2.39%
CC1=C(C(=O)Nc2ccc3[nH]ncc3c2)C(c2ccc3ccccc3c2)CC(=O)N1 (stereo not given)	-3.47%	0.76%	4.95%	-0.2%	2.46%	2.14%	0.85%	-1.65%	3.39%	-2.6%	2.56%	3.94%	3.48%	12.3%	3.47%	14.9%	3.89%	17.1%	5.08%	-2.35%
COc1ccc(COc2ccc(Cc3cnc(N)nc3N)cc2OC)cc1	0.63%	1.82%	5.79%	0.46%	0.32%	1.75%	1.06%	0.6%	7.84%	-2.29%	1.25%	–	0.76%	-1.33%	3.17%	-0.65%	2.23%	-0.16%	-0.36%	0.33%
CCN1CCC(CC(=O)Nc2n[nH]c3nc(-c4cccs4)c(Br)cc23)CC1	12%	-4.19%	-3.71%	-2.22%	-2.2%	-1.67%	-3.03%	0.15%	16.4%	-1.76%	-1.62%	2.21%	-0.27%	8.03%	-0.05%	4.95%	0.92%	11.6%	3.23%	–
Nc1nc(-c2ccc3c(c2)C(=Cc2cc(Br)c(O)c(Br)c2)C(=O)N3)cs1	15.5%	2.87%	-1.51%	-2.22%	-1.94%	-4.94%	-1.99%	–	-3.15%	–	-0.02%	6.46%	0.77%	4.36%	-0.05%	4.99%	2.23%	6.93%	-0.15%	-5.26%
